Reference: PubChem BioAssay AID1159580 (chemical genetic matrix, 2015)
The campaign covered roughly 5,500 compounds. About 2,000 (36%) were called active. Roughly 18% stayed inconclusive and do not appear here. No stated cut-off is given here; in the data, active means normalized growth mostly below about 0.91 (no sharp cut-off); inconclusive means no clear call, values can overlap the other calls; inactive means mostly above about 0.92. The list shows a part of the results.

Assay: chemical genetic growth profiling, strain panel (AID 1159580);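 further: tested at 20 µM; growth read once vehicle control cultures reached saturation at 30 °C; 1 = growth at the plate median or of vehicle wells; lower values mean less growth of the strain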
Details: growth OD

Measured: normalized growth

CCN1CCN(C(=O)NC(C(=O)N[C@@H]2C(=O)N3[C@@H]2SC(C)(C)[C@@H]3C(=O)O)c2ccccc2)C(=O)C1=O (some centres not stated)
inactive: S. cerevisiae deletion strains, locus YJR075W, strain HOC1, active compounds read low 1.01 | S. cerevisiae deletion strains, locus YKL009W, strain mrt4, active compounds read low 1.02 | S. cerevisiae deletion strains, locus YKL068W, active compounds read low 1 | S. cerevisiae deletion strains, locus YKL085W, strain MDH1 (second series), active compounds read low 0.998 | S. cerevisiae deletion strains, locus YKL085W, strain MDH1, active compounds read low 0.998 | S. cerevisiae deletion strains, locus YKL160W, strain elf1, active compounds read low 0.985 | S. cerevisiae deletion strains, locus YKL190W, strain CNB1, active compounds read low 1.01 | S. cerevisiae deletion strains, locus YKR001C, strain vps1, active compounds read low 1.01 | S. cerevisiae deletion strains, locus YKR026C, strain gcn3, active compounds read low 0.996 | S. cerevisiae deletion strains, locus YKR091W, strain srl3, active compounds read low 1 | S. cerevisiae deletion strains, locus YLL001W, strain dnm1, active compounds read low 0.979 | S. cerevisiae deletion strains, locus YLL026W, active compounds read low 1.01 | S. cerevisiae deletion strains, locus YLL041C, strain sdh2, active compounds read low 0.997 | S. cerevisiae deletion strains, locus YLR027C, strain aat2, active compounds read low 0.998 | S. cerevisiae deletion strains, locus YLR039C, strain RIC1, active compounds read low 0.991 | S. cerevisiae deletion strains, locus YLR058C, strain SHM2, active compounds read low 1.02 | S. cerevisiae deletion strains, locus YLR102C, strain apc9, active compounds read low 1 | S. cerevisiae deletion strains, locus YLR113W, strain HOG1, active compounds read low 0.987 | S. cerevisiae deletion strains, locus YLR221C, strain rsa3, active compounds read low 1 | S. cerevisiae deletion strains, locus YLR258W, strain gsy2, active compounds read low 1 | S. cerevisiae deletion strains, locus YLR262C, strain YPT6 (second series), active compounds read low 0.983 | S. cerevisiae deletion strains, locus YLR262C, strain YPT6, active compounds read low 0.993 | S. cerevisiae deletion strains, locus YLR268W, strain sec22, active compounds read low 1.02 | S. cerevisiae deletion strains, locus YLR320W, strain mms22, active compounds read low 0.978 | S. cerevisiae deletion strains, locus YLR330W, strain CHS5, active compounds read low 1.01 | S. cerevisiae deletion strains, locus YLR342W, strain FKS1 (second series), active compounds read low 1.03 | S. cerevisiae deletion strains, locus YLR342W, strain FKS1, active compounds read low 0.991 | S. cerevisiae deletion strains, locus YLR357W, strain rsc2, active compounds read low 0.957 | S. cerevisiae deletion strains, locus YLR370C, strain arc18, active compounds read low 1.01 | S. cerevisiae deletion strains, locus YLR371W, strain rom2, active compounds read low 1.01 | S. cerevisiae deletion strains, locus YLR384C, strain iki3, active compounds read low 0.992 | S. cerevisiae deletion strains, locus YLR418C, strain cdc73, active compounds read low 1 | S. cerevisiae deletion strains, locus YML016C, strain PPZ1, active compounds read low 1.01 | S. cerevisiae deletion strains, locus YML032C, strain rad52, active compounds read low 1.01 | S. cerevisiae deletion strains, locus YML120C, strain ndi1, active compounds read low 1.01 | S. cerevisiae deletion strains, locus YML124C, strain tub3, active compounds read low 1.01 | S. cerevisiae deletion strains, locus YMR058W, strain fet3, active compounds read low 1 | S. cerevisiae deletion strains, locus YMR078C, strain ctf18, active compounds read low 1 | S. cerevisiae deletion strains, locus YMR125W, strain sto1, active compounds read low 0.988 | S. cerevisiae deletion strains, locus YMR129W, active compounds read low 1 | S. cerevisiae deletion strains, locus YMR205C, strain PFK2, active compounds read low 1.01 | S. cerevisiae deletion strains, locus YMR223W, strain ubp8, active compounds read low 1.01 | S. cerevisiae deletion strains, locus YMR231W, strain pep5, active compounds read low 0.989 | S. cerevisiae deletion strains, locus YMR263W, strain SAP30, active compounds read low 1.01 | S. cerevisiae deletion strains, locus YMR307W, strain GAS1, active compounds read low 0.931 | S. cerevisiae deletion strains, locus YNL067W, strain RPL9B, active compounds read low 1.01 | S. cerevisiae deletion strains, locus YNL071W, strain lat1, active compounds read low 0.999 | S. cerevisiae deletion strains, locus YNL128W, strain TEP1, active compounds read low 1.01 | S. cerevisiae deletion strains, locus YNL153C, strain GIM3, active compounds read low 1.01 | S. cerevisiae deletion strains, locus YNL183C, strain NPR1, active compounds read low 0.967 | S. cerevisiae deletion strains, locus YNL209W, strain ssb2, active compounds read low 1 | S. cerevisiae deletion strains, locus YNL233W, strain BNI4, active compounds read low 0.995 | S. cerevisiae deletion strains, locus YNL248C, strain rpa49, active compounds read low 0.996 | S. cerevisiae deletion strains, locus YNL250W, strain rad50, active compounds read low 1.01 | S. cerevisiae deletion strains, locus YNL271C, strain bni1, active compounds read low 1.01 | S. cerevisiae deletion strains, locus YNL298W, strain CLA4, active compounds read low 1.01 | S. cerevisiae deletion strains, locus YNL307C, strain MCK1, active compounds read low 1.01 | S. cerevisiae deletion strains, locus YNL322C, strain KRE1 (second series), active compounds read low 1 | S. cerevisiae deletion strains, locus YNL322C, strain KRE1, active compounds read low 1 | S. cerevisiae deletion strains, locus YNR049C, strain mso1, active compounds read low 0.993 | S. cerevisiae deletion strains, locus YNR052C, strain pop2, active compounds read low 1.01 | S. cerevisiae deletion strains, locus YOL006C, strain TOP1, active compounds read low 1.02 | S. cerevisiae deletion strains, locus YOL012C, strain htz1 1.52 | S. cerevisiae deletion strains, locus YOL147C, strain pex11, active compounds read low 1 | S. cerevisiae deletion strains, locus YOR001W, strain rrp6, active compounds read low 0.987 | S. cerevisiae deletion strains, locus YOR061W, strain CKA2, active compounds read low 1.01 | S. cerevisiae deletion strains, locus YOR069W, strain VPS5, active compounds read low 1.01 | S. cerevisiae deletion strains, locus YOR070C, strain gyp1, active compounds read low 1 | S. cerevisiae deletion strains, locus YOR080W, strain dia2, active compounds read low 0.997 | S. cerevisiae deletion strains, locus YOR083W, strain WHI5, active compounds read low 0.976 | S. cerevisiae deletion strains, locus YOR106W, strain vam3, active compounds read low 0.984 | S. cerevisiae deletion strains, locus YOR136W, strain idh2, active compounds read low 1.01 | S. cerevisiae deletion strains, locus YOR144C, strain elg1, active compounds read low 1.01 | S. cerevisiae deletion strains, locus YOR184W, strain ser1, active compounds read low 1.02 | S. cerevisiae deletion strains, locus YOR231W, strain MKK1, active compounds read low 0.985 | S. cerevisiae deletion strains, locus YOR265W, strain rbl2, active compounds read low 1 | S. cerevisiae deletion strains, locus YOR270C, strain vph1, active compounds read low 1.01 | S. cerevisiae deletion strains, locus YOR290C, strain snf2, active compounds read low 1.01 | S. cerevisiae deletion strains, locus YOR316C, strain cot1, active compounds read low 1.01 | S. cerevisiae deletion strains, locus YPL051W, strain arl3, active compounds read low 0.983 | S. cerevisiae deletion strains, locus YPL055C, strain LGE1, active compounds read low 1.01 | S. cerevisiae deletion strains, locus YPL078C, strain atp4, active compounds read low 0.976 | S. cerevisiae deletion strains, locus YPL106C, strain sse1, active compounds read low 1.02 | S. cerevisiae deletion strains, locus YPL240C, strain hsp82, active compounds read low 0.988 | S. cerevisiae deletion strains, locus YPL241C, strain CIN2, active compounds read low 1 | S. cerevisiae deletion strains, locus YPL256C, strain CLN2, active compounds read low 0.962 | S. cerevisiae deletion strains, locus YPR119W, strain clb2, active compounds read low 1.02 | S. cerevisiae deletion strains, locus YPR141C, strain kar3, active compounds read low 1.02 | S. cerevisiae deletion strains, locus YPR163C, strain tif3, active compounds read low 1.02 | S. cerevisiae deletion strains, locus YPR167C, strain met16, active compounds read low 1.02 | S. cerevisiae deletion strains, strain wtn01, active compounds read low 1.04 | S. cerevisiae strains, strain wild type, active compounds read low 1.01
